The assay concerns the target Albumin (Bos taurus) (UniProt P02769). Description: compounds binding labelled BSA control protein – biochemical, small-molecule microarray, Alexa647 label, 635/667 nm fluorescence, artefact control for SMM control protein annotation, profiling panel (AID 1118).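 Further: score merges 667 nm emission intensity and signal-to-noise per printed compound spot.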 As to conditions: BSA-A647 binding, fluorescence 635 nm, higher = more signal.
Chain of Albumin (Bos taurus) (P02769 whole entry, looked up): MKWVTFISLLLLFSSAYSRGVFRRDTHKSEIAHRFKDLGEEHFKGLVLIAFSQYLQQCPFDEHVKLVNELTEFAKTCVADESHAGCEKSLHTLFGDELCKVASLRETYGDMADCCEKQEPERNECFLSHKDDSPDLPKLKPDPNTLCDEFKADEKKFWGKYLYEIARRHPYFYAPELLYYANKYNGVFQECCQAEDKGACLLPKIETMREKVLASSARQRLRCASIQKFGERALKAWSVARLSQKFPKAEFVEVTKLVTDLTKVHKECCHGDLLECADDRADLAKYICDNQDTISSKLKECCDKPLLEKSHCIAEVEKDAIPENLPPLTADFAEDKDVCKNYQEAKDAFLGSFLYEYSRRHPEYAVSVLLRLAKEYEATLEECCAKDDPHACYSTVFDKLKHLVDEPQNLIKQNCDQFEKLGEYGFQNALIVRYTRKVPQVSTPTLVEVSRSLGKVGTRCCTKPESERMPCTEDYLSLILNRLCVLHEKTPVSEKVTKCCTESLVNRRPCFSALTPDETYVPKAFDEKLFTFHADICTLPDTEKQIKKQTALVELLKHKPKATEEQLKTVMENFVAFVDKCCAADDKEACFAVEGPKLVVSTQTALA
`NC(=O)NCC#Cc1ccc2c(c1)[C@]1(C(=O)N2)[C@H](C(=O)N2CCCCCCC2)[C@H]2C(=O)O[C@H](c3ccccc3)[C@H](c3ccccc3)N2[C@@H]1c1ccc(O)cc1` showed a composite z-score of 0.408.

As for `COCCOC(=O)N1C(=O)[C@@]2(c3cc(C#CC4=CCCCC4)ccc31)[C@H](C(=O)N1CCN(c3ncccn3)CC1)[C@H]1C(=O)O[C@H](c3ccccc3)[C@H](c3ccccc3)N1[C@@H]2c1ccccc1OCCO`, the composite z-score is 0.768.

`COCCOC(=O)N1C(=O)[C@@]2(c3cc(C#CC4(O)CCCCCC4)ccc31)[C@H](c1ccccc1OCCO)N1[C@H](c3ccccc3)[C@H](c3ccccc3)OC(=O)[C@H]1[C@@H]2C(=O)N1CCCCCCC1`: the composite z-score amounted to 0.187.

For `CCCCC=C[C@@H](NC(=O)c1ccc(C(F)(F)F)cc1)c1ccccc1`, the composite z-score is -0.81.

Consider `C=CCC(OC(C)=O)[C@@H]1[C@@H](N(Cc2ccc(-c3ccccc3)cc2)C(=O)c2ccc(C)cc2)c2cc(OCCCO)ccc2N1C(=O)c1ccc2ccccc2c1` (some centres not stated), for which the composite z-score is 0.608.

For `CCCCC(=C=CC[C@@H](O)c1cccc(OCCO)c1)CCO`, the composite z-score was 0.319.

On to `CCOC(=O)C[C@H]1[C@H](OC(=O)Cc2ccc3c(c2)OCO3)[C@@H](NC(=O)c2ccccc2)c2cc(OCCCO)ccc2N1C(=O)Cc1ccc(OC)cc1`, for which the composite z-score turned out to be 0.521.

For the compound `CCCCN1CC=CC23O[C@@H]4C=CCOC(=O)[C@@H]4[C@H]2C(=O)N(C(CO)C(C)C)[C@@H]3C1=O` (some centres not stated), the composite z-score is -0.709.

In turn, `COC(=O)[C@@]1(Cc2ccc(OC)cc2)[C@@H]2[C@@H](CC(=O)[C@H]2CC(=O)C(=O)N2CCCC2)CN1C(=O)c1ccccc1` displayed a composite z-score of 0.979.

Consider `COC(=O)c1c(CC[C@@H](CO)NC(=O)N[C@@H](Cc2ccccc2)Cn2cc(-c3cncn3C)nn2)oc(C(C)=O)c1C(=O)OC`, for which the composite z-score stood at 0.979.

For `C=CCC(OC(C)=O)[C@@H]1[C@@H](N(Cc2ccc(-c3cccc(C(F)(F)F)c3)o2)C(=O)c2cccc3ccccc23)c2cc(OCCCO)ccc2N1C(=O)c1ccc2ccccc2n1` (some centres not stated), the composite z-score was -0.197.

For the compound `CC(=O)NCCCC[C@@H]1NC(=O)[C@H]2C[C@@H](C(=O)NCCCCCC[N+](C)(C)C)[C@@H](c3ccc(O)cc3)N2C1=O`, the composite z-score turned out to be 0.596.

Consider `N#Cc1ccc(C(O)C2C=CC3C(=O)NC(=O)C3N2Nc2ccccn2)cc1` (configuration not stated), for which the composite z-score stood at 0.95.

Regarding `C=CCNC(=O)[C@H]1[C@@H]2C(=O)O[C@@H](c3ccccc3)[C@@H](c3ccccc3)N2[C@@H](c2ccccc2OCCO)[C@]12C(=O)N(C(=O)OCCOC)c1ccccc12`, the composite z-score stood at 0.813.

Consider `C=CC[C@]1(C(=O)NCc2ccccc2)COC(c2ccc(OCCCO)cc2)=N1`, for which the composite z-score came out at 0.981.

The compound `COc1cc2c(cc1O)C(C1CC1)N(Cc1ccc([N+](=O)[O-])o1)CC2` (configuration not stated) came in with a composite z-score of 0.959.

Take `CCOC(=O)C[C@H]1[C@H](OC(=O)c2ccc(C(=O)c3ccccc3)cc2)[C@@H](NC(=O)c2ccc3ccccc3c2)c2cc(OCCCO)ccc2N1C(=O)c1ccc2ccccc2n1`: the composite z-score came out at 0.544.

With `CC(C)(C)N1CC=CC23O[C@@H]4/C=C\CCCOC(=O)C4[C@H]2C(=O)N(CCCCCCO)[C@@H]3C1=O` (some centres not stated), the composite z-score worked out at 0.708.

Consider `CCC[C@@H]1C=C(C(=O)OCC)[C@H](c2ccccc2)N1S(=O)(=O)c1ccc(C)cc1`, for which the composite z-score was determined as 0.854.

In the case of `O=C1OCCC=C[C@H]2OC34C=CCN(CCN5CCOCC5)C(=O)[C@H]3N(CCCO)C(=O)[C@@H]4C12` (some centres not stated), the composite z-score was -0.444.

Compound `CCOC(=O)C1=C[C@@H](C(C)(C)C)N(S(=O)(=O)c2ccc(C)cc2)[C@H]1c1ccccc1Cl` had a composite z-score of 0.981.

Take `C[C@H]1C2[C@H](Cc3ccccc3)NC(=O)[C@]23C(=O)NCC(=O)N2CCC[C@H]2C(=O)NC/C=C\C/C=C/C3[C@@H]2O[C@]12C` (some centres not stated): the composite z-score was -0.674.

Turning to `COc1ccc([Si](C)(C)[C@@H]2[C@@H](CCO)O[C@]3(C(=O)N(Cc4ccccc4)c4ccc(N5C(=O)c6ccccc6Oc6ccccc65)cc43)[C@H]2C)cc1`, the composite z-score is 0.208.

`COCCOC(=O)N1C(=O)[C@@]2(c3ccccc31)[C@H](C(N)=O)[C@H]1C(=O)O[C@H](c3ccccc3)[C@H](c3ccccc3)N1[C@@H]2c1ccc(OCCO)cc1` returned a composite z-score of 0.787.

As to `COCCCNC(=O)[C@@H]1c2ccccc2C(=O)N(Cc2cc(C(F)(F)F)cc(C(F)(F)F)c2)[C@H]1c1ccc(CO)cc1`, the composite z-score was -0.873.

As for `NCCCC[C@@H]1NC(=O)[C@H]2C[C@@H](C(=O)NCc3ccc(F)cc3)[C@@H](c3ccc(O)cc3)N2C1=O`, the composite z-score is -0.135.

For `CC(C)C[C@@H]1NC(=O)[C@H]2C[C@@H](C(=O)NCCCCCNC(=O)CS)[C@@H](c3ccc(O)cc3)N2C1=O`, the composite z-score is -0.796.

Source of the values: PubChem BioAssay.
